Measurements as given in PubChem BioAssay (Tox21).
Records with an inconclusive call do not appear. Active and inactive are the calls of the source. Unless noted, calls come from the whole dose curve; as a rule, active = well fitted curve in the direction sought with a large enough effect in the repeat runs; inconclusive = weak or mixed curves; inactive = no such curve, though single readings can be large; an effect the other way counts as inactive or inconclusive.

Key:
[1] = target: Thyrotropin-releasing hormone receptor (Homo sapiens) (UniProt P34981); test: qHTS assay to identify small molecule agonists of the thyrotropin-releasing hormone receptor (TRHR) signaling pathway (AID 1346891; calls by dose curve;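 note: HEK293 cells expressing TRHR with calcium dye readout; series mostly up to about 58 µM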)
Chain of Thyrotropin-releasing hormone receptor (Homo sapiens) (P34981 whole entry, looked up): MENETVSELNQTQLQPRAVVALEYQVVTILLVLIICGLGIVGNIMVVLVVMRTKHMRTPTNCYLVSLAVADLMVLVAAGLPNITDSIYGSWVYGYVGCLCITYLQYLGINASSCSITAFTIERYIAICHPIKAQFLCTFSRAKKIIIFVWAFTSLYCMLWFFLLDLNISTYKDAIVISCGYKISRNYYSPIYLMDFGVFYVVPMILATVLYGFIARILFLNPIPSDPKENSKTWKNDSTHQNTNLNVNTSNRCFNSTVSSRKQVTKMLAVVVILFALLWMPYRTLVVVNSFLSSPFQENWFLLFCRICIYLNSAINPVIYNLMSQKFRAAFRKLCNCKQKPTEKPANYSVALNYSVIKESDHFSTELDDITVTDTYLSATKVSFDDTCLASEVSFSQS
How it was run: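 Kinetic fluorescence (3 min, 1 s intervals) reported intracellular calcium after compound transfer onto TRHR-Hek293 cells pre-loaded with dye for 2 h at 37 °C.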

[2] = Human pregnane X receptor (PXR) small molecule agonists, qHTS cell viability counter screen (AID 1346977); note: nearly all actives have a fitted effect of over 50% in size
How it was run: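 HepG2 cells stably carrying the PXR-Luc reporter are cultured with 5% charcoal-stripped FBS and treated with compounds for 24hr. CellTiter-Fluor is added at 23hr and fluorescence is read after 1hr.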

[3] = Caspase-3/7 induction in HepG2 cells by small molecules, qHTS assay (AID 1346978); note: nearly all actives have a fitted effect of over 15% in size
How it was run: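 Caspase-3/7 induction was measured by Caspase-Glo 3/7 luminescence (30 min, room temperature) after a 17 hr compound exposure of wild-type HepG2 cells seeded at 2,000 per well and pre-incubated 5 hr.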

[4] = Caspase-3/7 induction in CHO-K1 cells by small molecules, qHTS assay (AID 1346980); note: nearly all actives have a fitted effect of over 15% in size
How it was run: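 Luminescent Caspase-Glo 3/7 read (30min, room temperature) quantified apoptosis induction. Cells were wild-type CHO-K1, treated with compound for 17hr at 37 C and 5% CO2.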

[5] = Caspase-3/7 induction in HepG2 cells by small molecules, qHTS cell viability counter screen (AID 1346981); note: series mostly up to about 92 µM; nearly all actives have a fitted effect of over 30% in size
How it was run: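 Cell viability is measured as a cytotoxicity counter screen alongside the Caspase-Glo 3/7 readout in identical wells. Wild-type HepG2 cells are treated with test compounds for 16 hr at 37 C before CellTiter-Fluor addition and a 1-hr incubation.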

[6] = target: Nuclear receptor subfamily 1 group I member 2 (Homo sapiens) (UniProt O75469); test: Human pregnane X receptor (PXR) small molecule agonists, qHTS assay (AID 1346982); note: nearly all actives have a fitted effect of over 35% in size; note: potency is the fitted concentration of half-maximal effect
Chain of Nuclear receptor subfamily 1 group I member 2 (Homo sapiens) (O75469 whole entry, looked up): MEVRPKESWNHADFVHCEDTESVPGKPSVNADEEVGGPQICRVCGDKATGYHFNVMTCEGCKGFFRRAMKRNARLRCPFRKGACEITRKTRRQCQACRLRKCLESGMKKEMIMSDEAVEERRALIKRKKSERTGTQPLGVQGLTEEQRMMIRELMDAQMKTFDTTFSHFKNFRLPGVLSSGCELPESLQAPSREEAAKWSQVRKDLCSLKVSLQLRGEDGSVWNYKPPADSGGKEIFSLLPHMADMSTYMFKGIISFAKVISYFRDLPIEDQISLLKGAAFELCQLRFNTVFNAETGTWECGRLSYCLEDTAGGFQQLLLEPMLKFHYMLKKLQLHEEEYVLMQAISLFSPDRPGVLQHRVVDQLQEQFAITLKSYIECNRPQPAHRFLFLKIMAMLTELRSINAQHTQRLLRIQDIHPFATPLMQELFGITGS
How it was run: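 Cells: HepG2 stably carrying PXR-Luc. Medium held 5% charcoal-stripped FBS. Compounds in DMSO added after 5 hr plating, incubated 24 hr, then luminescence quantified with ONE-Glo.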

[7] = target: Cytochrome P450 2D6 (Homo sapiens) (UniProt P10635); test: Cytochrome P450 Family 2 Subfamily D Member 6 (CYP2D6) small molecule antagonists: luciferase reporter qHTS assay (AID 1671196); note: nearly all actives have a fitted effect of over 50% in size; note: potency is the fitted concentration of half-maximal effect
Chain of Cytochrome P450 2D6 (Homo sapiens) (P10635 whole entry, looked up): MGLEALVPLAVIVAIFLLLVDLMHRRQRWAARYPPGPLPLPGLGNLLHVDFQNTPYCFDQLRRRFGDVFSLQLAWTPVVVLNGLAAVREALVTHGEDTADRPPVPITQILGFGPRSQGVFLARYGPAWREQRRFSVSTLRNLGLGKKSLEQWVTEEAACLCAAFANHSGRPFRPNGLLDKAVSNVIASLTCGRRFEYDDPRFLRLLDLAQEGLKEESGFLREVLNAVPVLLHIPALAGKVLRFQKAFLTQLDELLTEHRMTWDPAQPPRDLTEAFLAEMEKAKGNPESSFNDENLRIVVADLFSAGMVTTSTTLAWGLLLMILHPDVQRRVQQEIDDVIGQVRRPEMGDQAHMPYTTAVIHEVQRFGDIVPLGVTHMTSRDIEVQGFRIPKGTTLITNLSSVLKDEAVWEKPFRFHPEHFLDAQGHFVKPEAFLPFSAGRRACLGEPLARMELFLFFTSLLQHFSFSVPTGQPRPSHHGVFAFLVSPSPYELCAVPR
How it was run: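 Enzyme and proluciferin substrate were first combined with test chemical for 10 min at room temperature. Adding NADPH regeneration solution started a 1 h reaction, stopped with luciferin detection reagent and read by luminescence 20 min later.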

[8] = target: Cytochrome P450 2C19 (Homo sapiens) (UniProt P33261); test: Cytochrome P450 Family 2 Subfamily C Member 19 (CYP2C19) small molecule antagonists: luciferase reporter qHTS assay (AID 1671197); note: nearly all actives have a fitted effect of over 65% in size; note: potency is the fitted concentration of half-maximal effect
Chain of Cytochrome P450 2C19 (Homo sapiens) (P33261 whole entry, looked up): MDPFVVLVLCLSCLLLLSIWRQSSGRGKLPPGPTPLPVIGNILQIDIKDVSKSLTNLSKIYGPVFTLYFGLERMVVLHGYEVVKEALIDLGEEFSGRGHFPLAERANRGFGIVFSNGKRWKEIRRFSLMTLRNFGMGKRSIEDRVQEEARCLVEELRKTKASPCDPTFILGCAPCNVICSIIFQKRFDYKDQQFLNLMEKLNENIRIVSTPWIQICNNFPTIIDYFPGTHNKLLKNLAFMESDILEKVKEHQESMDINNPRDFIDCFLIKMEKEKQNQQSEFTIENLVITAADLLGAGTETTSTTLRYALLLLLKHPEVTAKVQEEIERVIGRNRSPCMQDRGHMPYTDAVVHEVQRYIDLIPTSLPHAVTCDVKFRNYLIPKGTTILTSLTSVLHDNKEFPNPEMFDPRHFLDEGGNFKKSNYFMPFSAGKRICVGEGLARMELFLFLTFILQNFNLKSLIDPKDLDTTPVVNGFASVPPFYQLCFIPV
How it was run: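 Enzyme-substrate mix with proluciferin substrate (P450-Glo CYP2C19 system) preincubated with compounds 10 min at room temperature; NADPH regeneration solution added, 37C for 1 h; detection reagent stops reaction, luminescence read after 20 min. Ketoconazole positive control.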

[9] = target: Cytochrome P450 2C9 (Homo sapiens) (UniProt P11712); test: Cytochrome P450 Family 2 Subfamily C Member 9 (CYP2C9) small molecule antagonists: luciferase reporter qHTS assay (AID 1671198); note: nearly all actives have a fitted effect of over 50% in size; note: potency is the fitted concentration of half-maximal effect
Chain of Cytochrome P450 2C9 (Homo sapiens) (P11712 whole entry, looked up): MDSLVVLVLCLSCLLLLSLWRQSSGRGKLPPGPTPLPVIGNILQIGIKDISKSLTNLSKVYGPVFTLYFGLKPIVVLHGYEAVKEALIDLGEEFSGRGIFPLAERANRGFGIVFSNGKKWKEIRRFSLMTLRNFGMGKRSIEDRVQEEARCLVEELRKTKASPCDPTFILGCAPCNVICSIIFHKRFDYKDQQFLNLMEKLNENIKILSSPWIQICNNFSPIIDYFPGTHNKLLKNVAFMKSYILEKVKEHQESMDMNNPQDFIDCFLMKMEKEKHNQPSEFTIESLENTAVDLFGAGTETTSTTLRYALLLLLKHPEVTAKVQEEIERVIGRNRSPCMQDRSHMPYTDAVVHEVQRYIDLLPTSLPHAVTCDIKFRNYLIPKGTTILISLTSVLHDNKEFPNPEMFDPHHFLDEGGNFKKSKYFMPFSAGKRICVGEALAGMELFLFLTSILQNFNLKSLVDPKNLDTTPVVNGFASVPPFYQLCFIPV
How it was run: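 Enzyme-substrate mix preincubated with compound 10 min at room temperature; reaction started with NADPH regeneration solution, 1 h 37C. Luminescent luciferin product read after 20 min detection reagent.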

[10] = target: Voltage-gated inwardly rectifying potassium channel KCNH2 (Homo sapiens) (UniProt Q12809); test: Human Ether-a-go-go-Related Gene (hERG) channel small molecule antagonists: fluorescence cell-based qHTS assay (AID 1671200);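 note: hERG-expressing U2OS cells given a thallium stimulus after FluxOR II dye loading; series mostly up to about 77 µM; nearly all actives have a fitted effect of over 50% in size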
Chain of Voltage-gated inwardly rectifying potassium channel KCNH2 (Homo sapiens) (Q12809 whole entry, looked up): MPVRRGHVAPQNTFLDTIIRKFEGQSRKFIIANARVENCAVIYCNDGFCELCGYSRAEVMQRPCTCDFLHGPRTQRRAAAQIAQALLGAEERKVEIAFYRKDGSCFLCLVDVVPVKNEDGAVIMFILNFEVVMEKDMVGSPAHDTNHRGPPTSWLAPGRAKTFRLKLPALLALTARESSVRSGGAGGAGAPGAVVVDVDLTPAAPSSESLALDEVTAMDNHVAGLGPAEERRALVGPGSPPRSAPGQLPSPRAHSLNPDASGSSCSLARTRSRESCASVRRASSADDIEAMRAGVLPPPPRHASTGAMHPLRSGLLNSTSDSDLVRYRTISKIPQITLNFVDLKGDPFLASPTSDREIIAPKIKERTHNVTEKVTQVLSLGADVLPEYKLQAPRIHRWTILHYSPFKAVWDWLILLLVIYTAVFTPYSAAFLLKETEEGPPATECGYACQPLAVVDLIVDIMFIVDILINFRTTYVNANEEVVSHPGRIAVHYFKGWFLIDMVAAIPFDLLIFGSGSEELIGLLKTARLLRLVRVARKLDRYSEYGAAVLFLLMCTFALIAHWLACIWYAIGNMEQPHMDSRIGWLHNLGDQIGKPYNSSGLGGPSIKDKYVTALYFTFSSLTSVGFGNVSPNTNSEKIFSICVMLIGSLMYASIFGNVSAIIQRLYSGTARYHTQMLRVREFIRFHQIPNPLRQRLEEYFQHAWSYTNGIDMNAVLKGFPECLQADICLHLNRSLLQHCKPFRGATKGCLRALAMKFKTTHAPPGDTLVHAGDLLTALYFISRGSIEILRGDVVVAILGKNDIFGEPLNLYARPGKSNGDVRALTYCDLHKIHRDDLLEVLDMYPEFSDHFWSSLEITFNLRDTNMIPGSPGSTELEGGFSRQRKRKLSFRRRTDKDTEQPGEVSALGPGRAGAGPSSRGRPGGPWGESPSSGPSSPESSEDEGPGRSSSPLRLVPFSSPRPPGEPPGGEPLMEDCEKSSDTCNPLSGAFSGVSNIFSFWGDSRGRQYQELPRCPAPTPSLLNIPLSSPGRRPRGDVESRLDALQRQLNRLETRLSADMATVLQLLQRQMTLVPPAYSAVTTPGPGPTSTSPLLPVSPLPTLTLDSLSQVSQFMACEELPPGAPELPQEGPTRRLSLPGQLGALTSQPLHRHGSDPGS
How it was run: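 First, 1000 cells per well are seeded and cultured overnight at 37 C. Next, FluxOR II dye is loaded for 1 h at room temperature, protected from light. After 10 more minutes, stimulus is added and fluorescence is read.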

[11] = target: Cytochrome P450 3A4 (Homo sapiens) (UniProt P08684); test: Cytochrome P450 Family 3 Subfamily A Member 4 (CYP3A4) small molecule antagonists: luciferase reporter qHTS assay (AID 1671201)
Chain of Cytochrome P450 3A4 (Homo sapiens) (P08684 whole entry, looked up): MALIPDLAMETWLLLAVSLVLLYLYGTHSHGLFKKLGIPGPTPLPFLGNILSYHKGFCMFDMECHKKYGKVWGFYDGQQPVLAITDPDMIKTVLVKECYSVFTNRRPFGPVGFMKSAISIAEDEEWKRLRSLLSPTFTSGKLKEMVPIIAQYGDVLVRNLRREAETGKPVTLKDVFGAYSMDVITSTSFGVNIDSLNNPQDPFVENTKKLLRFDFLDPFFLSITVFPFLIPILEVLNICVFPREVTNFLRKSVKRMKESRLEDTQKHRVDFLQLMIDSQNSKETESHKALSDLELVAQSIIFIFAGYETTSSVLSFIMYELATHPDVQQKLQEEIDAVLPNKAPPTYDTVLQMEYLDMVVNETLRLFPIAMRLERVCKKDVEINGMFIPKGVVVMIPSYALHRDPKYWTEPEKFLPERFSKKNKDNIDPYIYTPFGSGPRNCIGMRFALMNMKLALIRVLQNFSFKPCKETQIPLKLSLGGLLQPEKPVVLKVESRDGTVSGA
How it was run: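 Enzyme and proluciferin substrate are mixed with test chemicals for 10 min, then NADPH regeneration system drives turnover for 1 h at room temperature. A detection reagent halts the reaction; luminescence after 20 min gives relative activity.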

[12] = Caspase-3/7 induction in CHO-K1 cells by small molecules, qHTS cell viability counter screen (AID 1346979); note: nearly all actives have a fitted effect of over 35% in size
How it was run: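 Seeding: 1,500 CHO-K1 cells/well. Rest: 5hr, 37C. Treatment: compounds in DMSO, 16hr. Read: CellTiter-Fluor, 1hr, fluorescence.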

[13] = target: Nuclear receptor subfamily 1 group I member 2 (Rattus norvegicus) (UniProt Q9R1A7); test: Rat pregnane X receptor (rPXR) activation by small molecules, qHTS assay (AID 1346983); conditions: rPXR luciferase reporter cells, One-Glo luminescence, 24 h; max activation: active compounds read high; note: nearly all actives have a fitted effect of over 20% in size
Chain of Nuclear receptor subfamily 1 group I member 2 (Rattus norvegicus) (Q9R1A7 whole entry, looked up): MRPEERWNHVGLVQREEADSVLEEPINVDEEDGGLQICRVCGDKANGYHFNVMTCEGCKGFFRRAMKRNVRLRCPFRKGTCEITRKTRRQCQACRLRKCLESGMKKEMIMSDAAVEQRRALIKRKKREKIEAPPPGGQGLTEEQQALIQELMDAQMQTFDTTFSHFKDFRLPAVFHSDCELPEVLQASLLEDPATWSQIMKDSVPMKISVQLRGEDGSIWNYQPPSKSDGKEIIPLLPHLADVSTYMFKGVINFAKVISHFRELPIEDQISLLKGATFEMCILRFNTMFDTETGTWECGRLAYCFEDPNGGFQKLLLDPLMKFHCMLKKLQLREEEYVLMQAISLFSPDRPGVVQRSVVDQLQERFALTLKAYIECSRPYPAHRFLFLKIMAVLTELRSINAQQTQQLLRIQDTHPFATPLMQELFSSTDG
How it was run: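 Luminescent readout (One-Glo luciferase, 30 min room temperature) followed 24 hr compound treatment at 37 C of rPXR cells plated 2,000 per well and preincubated 5hr; qHTS format with compounds delivered in DMSO.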

[14] = target: Nuclear receptor subfamily 1 group I member 2 (Homo sapiens) (UniProt O75469); test: CYP3A4 induction through human pregnane X receptor (PXR) by small molecules, qHTS assay (AID 1346984); note: nearly all actives have a fitted effect of over 40% in size
How it was run: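 Quantitative HTS in DPX-2 cells, i.e. HepG2 transfected with PXR response element and CYP3A4-promoter luciferase. Compounds in DMSO incubated 24hr at 37C; then P450-Glo CYP3A4 substrate, 3uM final, 3hr; One-Glo luminescence.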

[15] = target: Nuclear receptor subfamily 1 group I member 2 (Homo sapiens) (UniProt O75469); test: Human pregnane X receptor (PXR) activation by small molecules, qHTS assay (AID 1346985); note: nearly all actives have a fitted effect of over 40% in size
How it was run: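 DPX-2 cells (HepG2 co-transfected with a PXR response element and a CYP3A4-promoter luciferase construct) were seeded at 2,000 per well, rested 5 hr at 37C, then exposed to DMSO-dissolved compounds for 24 hr. Activation was read as luciferase luminescence.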

[16] = target: Cytochrome P450 1A2 (Homo sapiens) (UniProt P05177); test: Cytochrome P450 Family 1 Subfamily A Member 2 (CYP1A2) small molecule antagonists: luciferase reporter qHTS assay (AID 1671199)
Chain of Cytochrome P450 1A2 (Homo sapiens) (P05177 whole entry, looked up): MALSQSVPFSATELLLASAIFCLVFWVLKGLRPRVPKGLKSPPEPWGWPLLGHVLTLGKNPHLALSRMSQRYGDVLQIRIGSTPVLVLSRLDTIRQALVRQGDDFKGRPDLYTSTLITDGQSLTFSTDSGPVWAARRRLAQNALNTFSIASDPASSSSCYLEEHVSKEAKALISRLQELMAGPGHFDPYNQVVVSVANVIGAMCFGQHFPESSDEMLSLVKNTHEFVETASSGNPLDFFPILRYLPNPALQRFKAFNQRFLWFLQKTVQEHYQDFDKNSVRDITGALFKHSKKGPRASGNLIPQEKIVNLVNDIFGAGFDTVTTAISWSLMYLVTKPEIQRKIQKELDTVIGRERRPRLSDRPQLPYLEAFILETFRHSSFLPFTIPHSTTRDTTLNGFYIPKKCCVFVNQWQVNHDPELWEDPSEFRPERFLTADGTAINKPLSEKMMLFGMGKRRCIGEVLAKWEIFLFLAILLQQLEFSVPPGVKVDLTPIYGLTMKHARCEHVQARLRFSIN
How it was run: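 Compounds were incubated with CYP1A2 and a luminogenic proluciferin substrate for 10 min at room temperature before the reaction was started with NADPH regeneration solution. After 1 h, detection reagent was added and light output, proportional to CYP activity, was recorded.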
% is set by controls: 0 for no effect and ±100 for the full control effect.

CC(C)c1cccc(O)c1
inactive: outcome [1] | Potency [2] | outcome [3] | outcome [4] | outcome [5] | Potency [6] | Potency [7] | Potency [8] | Potency [9] | Potency [10] | Potency [11]

CC1(C)OC(=O)Nc2ccc(Br)cc21
active: Potency [6] 23.7 µM | Potency [8] 17.4 µM
inactive: outcome [1] | Potency [2] | outcome [3] | outcome [4] | outcome [5] | Potency [7] | Potency [10]

Cc1ccccc1Br
inactive: outcome [1] | Potency [2] | outcome [3] | outcome [4] | outcome [5] | Potency [6] | Potency [10] | Potency [11]

Cc1ncc(CSSCc2cnc(C)c(O)c2CO)c(CO)c1O
active: Potency [7] 6.17 µM | Potency [8] 15.5 µM | Potency [9] 8.71 µM
inactive: outcome [1] | outcome [3] | Potency [12] | outcome [4] | outcome [5] | Potency [6] | max activation [13] -2.5% | Potency [14] | Potency [15] | Potency [10]

CCN1CCCC1CNC(=O)c1cc(S(N)(=O)=O)ccc1OC (configuration not stated)
inactive: outcome [1] | Potency [2] | outcome [3] | outcome [4] | outcome [5] | Potency [8] | Potency [11]
active: Potency [7] 20 µM

CC1=CC(=O)CCC1
inactive: outcome [1] | outcome [3] | Potency [12] | outcome [4] | outcome [5] | Potency [6] | Potency [7] | Potency [8] | Potency [9] | Potency [16] | Potency [10] | Potency [11]

C=CC(=O)OCCCCCC
inactive: outcome [1] | outcome [3] | Potency [12] | outcome [4] | outcome [5] | Potency [6] | Potency [7] | Potency [8] | Potency [9] | Potency [16] | Potency [10] | Potency [11]

CC(C)COC(=O)c1ccccc1O
inactive: outcome [1] | outcome [3] | Potency [12] | outcome [4] | outcome [5] | Potency [6] | Potency [7] | Potency [8] | Potency [9] | Potency [10] | Potency [11]

Cc1nccn1CC1CCc2c(c3ccccc3n2C)C1=O (configuration not stated)
active: Potency [7] 17.4 µM
inactive: outcome [1] | outcome [3] | Potency [12] | outcome [4] | outcome [5] | Potency [6] | Potency [8] | Potency [9]

CC(C)c1cccc(C(C)C)c1N
inactive: outcome [1] | outcome [3] | Potency [12] | outcome [4] | outcome [5] | Potency [6] | Potency [7] | Potency [10] | Potency [11]
